In PubChem BioAssay AID1626 (SRMLSC, 2009):
In all, about 220,000 compounds went through this assay and about 2,000 (0.91%) were called active. Another 2% or so got no clear call; they are omitted. A selection follows. Measured potencies and affinities stand elsewhere. Values without a mark were called inactive. Rule as the data show it: inconclusive = inhibition above about 80% without an active follow-up result; inactive = below that; test concentration not stated here.

experiment: M. tuberculosis H37Rv growth inhibitors, H37Rv strain (AID 1626); conditions: active compounds read high, concentration not given here;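 also: bacteria incubated seven days before Alamar blue readout; 0% = bacteria only wells and 100% = bacteria with antibiotic wells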

Compared with `CC(Cn1cnc2ccccc21)C(=O)O` (stereo not given), `CC(C)(C)C(=O)Cn1c(NCCCl)nc2ccccc21` is higher in inhibition: -0.91% for the first, 0.32% for the second.

First: Cc1cc(C)c(C(=O)Nc2ccc(C)c(C)c2)c(CC(C)(C)C(=O)O)c1
Second: Cc1ccc(OCC(=O)Nc2ccccc2F)cc1C
The inhibition of the first is lower: -5.76% for the first, 2.33% for the second.

Going from `CC(NC(=O)COC(=O)/C=C/c1cccc(C(F)(F)F)c1)c1ccccc1` (stereo not given) to `O=C(N/N=C/c1ccccc1C(F)(F)F)c1ccc(O)cc1`, the inhibition falls from 5.27% to -4.67%.

First: O=C1N=C(N2CCN(c3ccccc3)CC2)SC1Cc1ccccc1 (stereo not given)
Second: c1ccc(C(c2ccccc2)c2noc(CN3CCN(CC4CC4)CC3)n2)cc1
The inhibition of the first is higher: 1.7% for the first, 0.03% for the second.

Going from `O=C(Nc1ccccc1)N1CCCC1c1cccs1` (stereo not given) to `Nc1nnc(SCC(=O)Nc2ccccc2)s1`, the inhibition falls from -1.63% to -3.63%.

Going from `Cc1nc(NC(=O)CSc2ccc(-c3nc4ccccc4[nH]3)cn2)sc1C` to `CCc1nnc(NC(=O)CSc2ccc(-c3nc4ccccc4[nH]3)cn2)s1`, the inhibition falls from -0.38% to -3.06%.

Going from `Cc1cc2nc(-c3ccc(SCC(=O)NC(C)C)nc3)[nH]c2cc1C` to `CC(=O)CSc1ccc(-c2nc3cc(C)c(C)cc3[nH]2)cn1`, the inhibition rises from 1.74% to 11.7%.

First: Cc1ccc2nc(-c3ccc(SCC(=O)Nc4nc(C)cs4)nc3)[nH]c2c1
Second: Cc1ccc2nc(-c3ccc(SCC(=O)O)nc3)[nH]c2c1
The inhibition of the first is lower: 0.98% for the first, 4.36% for the second.

Going from `Cc1ncoc1C(=O)N1CCc2c([nH]c3ccccc23)C1C1CCCCC1` (stereo not given) to `Cc1nn(-c2ccccc2)c(N2CCCC2)c1/C=N/NC(=O)C1CC1`, the inhibition falls from 11.8% to 1.71%.

Going from `CC(CS(=O)(=O)c1cccc2cccnc12)N1CCCCC1` (stereo not given) to `O=C(O)c1cccc(NC(=O)c2ccc(Cl)c(S(=O)(=O)N3CCCCCC3)c2)c1`, the inhibition falls from 2.17% to -5.92%.

Compared with `CCNc1nc(NCc2ccccc2)nc(SCC(N)=O)n1`, `CCOC(=O)CNC(=O)CSc1nnc(-c2ccccc2)c(-c2ccccc2)n1` is lower in inhibition: 78.2% for the first, -8.15% for the second.

First: COc1ccc(NC(=O)Nc2sc(=S)n(C)c2C)cc1
Second: CCOC(=O)CSc1nc(-c2ccc(OC)cc2)ns1
The inhibition of the first is lower: -3.18% for the first, 57.1% for the second.

Compared with `CCOc1nc(-c2ccc(OC)cc2)ccc1-c1noc(C)n1`, `CCOC(=O)c1c(-c2ccc(OC)cc2)csc1/N=C/C1=C(O)CCCC1=O` is lower in inhibition: 6.32% for the first, 4.93% for the second.

Compared with `COC(=O)C1=C(C)NC(=O)CC1c1ccc(F)c(Br)c1` (stereo not given), `CCOC(=O)C1=C(C)NC(=O)NC1c1c(C)nn(-c2ccccc2)c1Cl` (stereo not given) is lower in inhibition: 13.5% for the first, -11.2% for the second.

Going from `CCN(c1ccccc1)S(=O)(=O)c1ccc(C(=O)OC(C)C(=O)NCCC2=CCCCC2)cc1` (stereo not given) to `COc1ccc(C(C(=O)NC2CCCCC2)N(C(=O)c2sc(C)nc2C)c2ccccc2)cc1` (stereo not given), the inhibition rises from 0.82% to 1.23%.

Compared with `COc1ccc(C(C(=O)NC2CCCCC2)N(C(=O)c2ccccn2)c2cccnc2)cc1` (stereo not given), `COc1ccc(N(C(=O)c2cnccn2)C(C(=O)NC2CCCCC2)c2ccc(O)cc2)cc1` (stereo not given) is higher in inhibition: -6.78% for the first, 4.1% for the second.

Compared with `COc1ccc(C(C(=O)NC2CCCCC2)N(C(=O)c2sc(C)nc2C)c2ccc(OC)cc2)cc1` (stereo not given), `CCOC(=O)CNC(=O)CSc1nnc(-c2cccc(C)c2)n1-c1ccc(OC)cc1` is lower in inhibition: 78.9% for the first, 3.71% for the second.

Compared with `CCOc1ncccc1C(=O)OCc1ccc(C#N)cc1`, `COc1ccc(NC(=O)COC(=O)Cc2ccc(Br)cc2)cc1` is higher in inhibition: 4.57% for the first, 15.8% for the second.

Going from `C=C1C(=O)[C@@]23[C@H](O)C[C@@H]4C(C)(C)CC[C@H](O)[C@]4(C)[C@@H]2C[C@H](O)[C@@H]1[C@H]3O` to `COc1ccc(C2SC[C@@H](C(=O)O)N2C(C)=O)cc1` (stereo not given in full), the inhibition falls from -0.64% to -5.12%.

Going from `C#CCONC(=O)c1cc(OCC(F)(F)F)ccc1OCC(F)(F)F` to `CCc1ccccc1NC(=O)CN(C)C(=O)Cn1cc(C(F)(F)F)cc(Cl)c1=O`, the inhibition rises from -4.59% to 10%.

Compared with `O=C(N/N=C/C=C/c1ccccc1)c1cccnc1`, `CC(=O)/C(=C(/O)c1ccccc1)c1nc2ccccc2[nH]1` is higher in inhibition: -6.98% for the first, 2.45% for the second.

First: Cc1[nH]c(=O)[nH]c(=O)c1S(=O)(=O)N(C)Cc1ccccc1
Second: CCCn1c(N2CCC(Cc3ccccc3)CC2)nc2c1c(=O)[nH]c(=O)n2C
The inhibition of the first is lower: -4.39% for the first, 12.4% for the second.

Going from `CSCC[C@H](NC(=O)c1cc([N+](=O)[O-])ccc1Cl)c1nc2ccccc2[nH]1` to `CSCCC(NC(=O)c1cccc([N+](=O)[O-])c1)c1nc2ccccc2[nH]1` (stereo not given), the inhibition rises from 3.89% to 24.1%.

Going from `CCN(CCCNC(=O)C1CCC(=O)N1Cc1ccccc1Cl)c1cccc(C)c1` (stereo not given) to `COc1cccc(NC(=S)N(Cc2ccccn2)Cc2ccccc2Cl)c1`, the inhibition rises from 4.14% to 8.54%.

Compared with `O=Nc1c(O)[nH]c2ccc(Cl)cc12`, `COc1cccc(N=CC2=C(O)CCCC2=O)c1` is lower in inhibition: -4.64% for the first, -8.36% for the second.

First: O=C1CCCC(O)=C1C=Nc1cccc(C(F)(F)F)c1
Second: O=C1CCCC(O)=C1C=Nc1ccc(O)cc1
The inhibition of the first is higher: 8.3% for the first, 3.95% for the second.

Compared with `Cc1cc(C)cc(N=Cc2c(O)c3ccccc3oc2=O)c1`, `Cc1ccccc1N=Cc1cccc(O)c1O` is higher in inhibition: 6.96% for the first, 30.2% for the second.

Going from `Cc1cccc(-c2nc(C#N)c(NCC3CCCO3)o2)c1` (stereo not given) to `CCOC(=O)N1CCN(Cc2nc(-c3cccc(C)c3)no2)CC1`, the inhibition falls from 8.91% to -1.51%.

First: CN(C)S(=O)(=O)c1ccc(NC(=S)NC(=O)c2cccs2)cc1
Second: CCN(CC(=O)Nc1ccc(NC(C)=O)cc1)C(=O)/C=C/c1cccs1
The inhibition of the first is lower: -8.18% for the first, -2.91% for the second.

First: CCCc1nnc(NC(=O)CCCN2C(=O)c3ccccc3C2=O)s1
Second: CNC(=O)CSCCn1c(SCC(=O)NC)nc2ccccc2c1=O
The inhibition of the first is lower: -6.93% for the first, -1.73% for the second.

Compared with `COC(=O)CCC(=O)N1CCc2cc(S(=O)(=O)N3CCc4ccccc43)ccc21`, `O=C(c1cnc2sccn2c1=O)N1CCCc2ccccc21` is higher in inhibition: -6.96% for the first, 0.62% for the second.

First: Cc1c(NC(=O)CSc2nnc(COc3ccccc3)n2-c2ccccc2)c(=O)n(-c2ccccc2)n1C
Second: COCCn1c(SCC(=O)N2CC(=O)Nc3ccccc32)nc2ccccc2c1=O
The inhibition of the first is lower: -6.74% for the first, 14.5% for the second.

Compared with `Cc1ccc(-c2csc(N3C(=N)SCC3=O)n2)cc1`, `N=C1SCC(=O)N1c1nc(-c2ccccc2)cs1` is lower in inhibition: -8.29% for the first, -8.62% for the second.

Compared with `O=C(CN1CCOCC1)Nc1ncc(Cc2ccccc2Cl)s1`, `O=C(CN1CCOCC1)Nc1ncc(Cc2cccc(Cl)c2)s1` is higher in inhibition: 9.04% for the first, 9.73% for the second.

Compared with `CCc1nnc(N2C(=N)SCC2=O)s1`, `CCOc1ccc(/C=C/C2=NNC(=O)CC2)cc1` is lower in inhibition: 10% for the first, -3.64% for the second.

Compared with `CC(C)C(=O)Nc1ncc(Cc2cccc(Cl)c2)s1`, `Cc1cccc(-c2nsc(SCC(=O)Nc3nccs3)n2)c1` is lower in inhibition: 17.7% for the first, 10.4% for the second.

Going from `Clc1ccc(CN2CCN(c3ncnc4scc(-c5cccs5)c34)CC2)cc1` to `Clc1ccc(CSc2ncn[nH]2)cc1`, the inhibition rises from 7.36% to 74.3%.

Compared with `O=C(Cn1cc2c(n1)CCCC2)NCCCN1CCN(C2CCCCC2)CC1`, `CCCCn1c(N2CCC(Cc3ccccc3)CC2)nc2c1c(=O)[nH]c(=O)n2C` is higher in inhibition: -6.49% for the first, 46.5% for the second.

First: O=C(OCc1ccccc1)C1=NNC2C(=O)N(Cc3ccccc3)C(=O)C12 (stereo not given)
Second: CCOC(=O)CSc1nc(-c2ccccc2)nc2ccccc12
The inhibition of the first is higher: 8.28% for the first, -6.27% for the second.

Compared with `CCc1ccc(-c2cc(C(F)(F)F)n3nc(C(=O)Nc4c(C)nn(Cc5ccccc5C)c4C)cc3n2)s1`, `CCc1ccc(-c2cc(C(F)(F)F)n3nc(C(=O)Nc4c(C)nn(Cc5ccccc5Cl)c4C)cc3n2)s1` is lower in inhibition: 2.87% for the first, -4.86% for the second.

Compared with `O=S(=O)(Nc1ccc(C(F)(F)F)cc1)c1cnc[nH]1`, `Cc1ccc(C)c(N(C)S(=O)(=O)c2cccc3nsnc23)c1` is lower in inhibition: -0.2% for the first, -5.61% for the second.

Going from `CCOC(=O)C(C(=O)OCC)N(C#N)c1nc(C)cc(C)n1` to `CCOC(=O)CNC(=O)CSc1nnc(SCC(=O)NCC(=O)OCC)s1`, the inhibition rises from -14% to -11.7%.

Compared with `Cc1cccc(-c2nsc(SCC(=O)c3ccc(Cl)cc3)n2)c1`, `O=C(O)c1ccc(CSc2ncn[nH]2)cc1` is lower in inhibition: 94% for the first, -5.36% for the second.

Compared with `COc1ccc(C2=NOC(C(=O)N3CCN(c4ccccc4OC)CC3)C2)cc1` (stereo not given), `COc1cc(/C=N/NC(=O)c2c(-c3ccccc3)noc2C)cc(OC)c1OC` is lower in inhibition: 10.3% for the first, -3.6% for the second.

Compared with `Cn1c2ccccc2c(=O)c2c(=O)n(Cc3ccco3)c(-c3ccc(C(C)(C)C)cc3)nc21`, `CCCCc1ccc(NC(=O)COc2ccc(C(=O)Nc3ccccc3C)cc2)cc1` is higher in inhibition: 50.6% for the first, 73.6% for the second.

Going from `Cc1c(F)cccc1NC(=O)CCC(=O)O` to `CC(=O)c1cccc(NC(=O)C(C)OC(=O)CNC(=O)c2ccc(C)s2)c1` (stereo not given), the inhibition falls from 0.24% to -1.06%.

Compared with `CCn1c(=O)cc(NC2=NCC(C)CN2c2cccc(Cl)c2)n(C)c1=O` (stereo not given), `Oc1c(Br)cc(Cl)cc1C=Nc1ccc(N2CCOCC2)cc1` is higher in inhibition: -2.51% for the first, 7.51% for the second.

In the case of `O=S(=O)(CCn1cccc1)CCn1cccc1`, the inhibition is reported as 8.4%.
